# Reference: PubChem BioAssay (EPA / NIEHS)
# Results filed as inconclusive are left out. A structure can be active in one record and inactive in another. Activity calls are given as the source filed them. Rule for the calls: active = hit-call score of the fitted dose curve at least 0.9, where 1 is the maximum; inconclusive = response in the unintended direction; inactive = score below 0.9.
# Biological target: Peroxisome proliferator-activated receptor gamma (Homo sapiens) (UniProt P37231)
# Experiment: ATG_PPARg_TRANS: Attagene TRANS-FACTORIAL HepG2 Assay for human Peroxisome Proliferator-activated Receptor-gamma (PPARg) (AID 2283007)
# Experimental: ATG_TRANS is a cell-based, multiplexed-readout assay that uses HepG2, a human liver cell line, with measurements taken at 24 hours after chemical dosing in a 24-well plate.ATG_PPARg_TRANS is one of 30 assay component(s) measured or calculated from the ATG_TRANS assay. It is designed to make measurements of mRNA induction, a form of inducible reporter, as detected with fluorescence intensity signals by Reverse transcription polymerase chain reaction (RT-PCR) and Capillary electrophoresis technology.Data from the assay component ATG_PPARg_TRANS was analyzed into 1 assay endpoint. This assay endpoint, ATG_PPARg_TRANS, was analyzed in the positive analysis fitting direction relative to DMSO as the negative control and baseline of activity. Using a type of inducible reporter, measures of mRNA for gain-of-signal activity can be used to understand the reporter gene at the transcription factor-level as they relate to the gene PPARG. Furthermore, this assay endpoint can be referred to as a primary readout, because this assay has produced multiple assay endpoints where this one serves a reporter gene function. To generalize the intended target to other relatable targets, this assay endpoint is annotated to the nuclear receptor intended target family, where the subfamily is non-steroidal.
# Human liver HepG2 cells are transiently transfected with multiple reporter transcription units (MRTUs) in 6-well plates using FuGene 6 reagent (Roche; 3 ml FuGene/1 mg DNA). The MRTU constructs are regulated by a cis-regulating element (promoter). […] A major difference between the CIS and TRANS system is that in CIS activities of endogenous TFs are measured, whereas the TRANS assay evaluates changes in activities of exogenous, chimeric NR-Gal4 proteins. […] At the end of 24 hour incubation, total RNA was isolated using TriZol reagent (Invitrogen). The isolated RNA is then reverse-transcribed using oligo(dT) primer and Mo-MLV reverse transcriptase (Invitrogen) with DNAse I (Ambion) treatment for 30 min. The one-tenth of the produced cDNA was amplified by PCR using Taq DNA polymerase (Invitrogen) and two reporter sequence-specific primers. The PCR products were fluorescently labeled by primer extension with 6-arboxyfluorescein (6-FAM) 5'-labeled reporter sequence-specific primer (2 min at 95 C, 20 s at 68 C and 10 min at 72 C) and these products were digested with 5U of HpaI (New England Biolabs) for 2h at 37 C. The fragments were purified using Qiaquick PCR columns (Qiagen), analyzed on an ABI 3130xL genetic analyzer (Applied Biosystems) with peak positions identified by using a set of X-rhodamine (ROX)-labeled MapMarker1000 molecular weight standards (BioVentures). The raw capillary electrophoresis data was processed using Attagraph software (Attagene).
# Peroxisome proliferator-activated receptor gamma (Homo sapiens), sequence (P37231 whole entry, looked up): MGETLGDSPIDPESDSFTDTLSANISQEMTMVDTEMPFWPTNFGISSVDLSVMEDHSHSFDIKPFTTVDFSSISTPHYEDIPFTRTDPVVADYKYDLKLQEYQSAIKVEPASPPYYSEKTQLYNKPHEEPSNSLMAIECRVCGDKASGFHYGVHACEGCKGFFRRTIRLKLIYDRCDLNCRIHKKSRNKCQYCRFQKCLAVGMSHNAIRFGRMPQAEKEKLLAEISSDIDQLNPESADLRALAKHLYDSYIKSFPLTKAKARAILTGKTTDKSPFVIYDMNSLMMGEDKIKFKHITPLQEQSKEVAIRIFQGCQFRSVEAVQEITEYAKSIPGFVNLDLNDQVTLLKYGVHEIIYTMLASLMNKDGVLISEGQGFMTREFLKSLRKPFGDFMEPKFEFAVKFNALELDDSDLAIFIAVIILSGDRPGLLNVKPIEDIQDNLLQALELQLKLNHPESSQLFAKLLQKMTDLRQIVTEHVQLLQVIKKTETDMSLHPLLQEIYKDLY
Structure (SMILES),AC50,outcome
CNC(=O)O/N=C/C(C)(C)S(C)=O (stereo not given),41.1 µM (active),
CCCCCCCCc1ccc(O)cc1,22 µM (active),
O=C(CCl)CCl,,inactive
CCC(=O)C(CC(C)N(C)C)(c1ccccc1)c1ccccc1 (stereo not given),,inactive
CC(=O)c1cc(C(C)(C)C)cc2c1CCC2(C)C,,inactive
C[C@]12CCC(=O)C[C@@H]1CC[C@@H]1[C@@H]2CC[C@]2(C)[C@@H](O)CC[C@@H]12,,inactive
CCOP(=S)(OCC)SCSP(=S)(OCC)OCC,,inactive
O=c1[nH]c(=O)[nH]c(=O)[nH]1,,inactive
Cc1ccc2ccccc2c1C,,inactive
C=CCc1ccc(OC)cc1,,inactive
Clc1nc(Cl)nc(Cl)n1,,inactive
C[C@@H](Oc1ccc(Cl)cc1Cl)C(=O)O,49.4 µM (active),
CN(C)P(=O)(N(C)C)N(C)C,,inactive
O=Cc1cccc(Oc2ccccc2)c1,,inactive
CCOC(=O)/C=C(C)/C=C/C[C@@H](C)CCCC(C)C,1.56 µM (active),
Oc1cccc2cccnc12,,inactive
Oc1c(I)cc(I)cc1I,9.7 µM (active),
CC(=O)[O][Hg][c]1ccccc1,,inactive
COc1ccc(C=O)cc1,,inactive
NNC(=S)NN,,inactive

Structure (SMILES),AC50,outcome
CCOP(=S)(OCC)SCCS(=O)(=O)CC,,inactive
C[C@@H]1C[C@@H]([C@H](O)CC2CC(=O)NC(=O)C2)C(=O)[C@@H](C)C1,23.4 µM (active),inactive
CCCCCCCCCl,,inactive
COP(=S)(OC)Oc1cc(Cl)c(Cl)cc1Cl,54.8 µM (active),
CCCCCCCCC(=O)NCc1ccc(O)c(OC)c1,27.3 µM (active),
O=[N+]([O-])c1ccc(O)c([N+](=O)[O-])c1,,inactive
O=S(=O)(c1ccc(Cl)cc1)c1ccc(Cl)cc1,7.7 µM (active),
CC(=O)OC(c1ccccc1)C(Cl)(Cl)Cl (stereo not given),,inactive
O=C1C(Cl)=C(Cl)C(=O)c2ccccc21,,inactive
CCN(CC)C(=O)Cl,,inactive
CC(C#N)CCC#N (stereo not given),,inactive
CC1(C)CCC(Cc2ccc(Cl)cc2)C1(O)Cn1cncn1 (stereo not given),,inactive
CC(C)(C)c1cc(O)ccc1O,52.5 µM (active),
ClCc1cccnc1,51.8 µM (active),
CC12CC1(C)C(=O)N(c1cc(Cl)cc(Cl)c1)C2=O (stereo not given),,inactive
C=CC#N,,inactive
CCSC(C)CC1CC(=O)C(C(CC)=NOC/C=C/Cl)=C(O)C1 (stereo not given),35.3 µM (active),
Cc1ccccc1C(=O)Nc1cccc(OC(C)C)c1,27.9 µM (active),
COc1ccccc1OC,,inactive
